Compounds with a hit are over-represented: about 4.1% of the library has one in this group of screens.
hcDAF12 agonist – activators of H. contortus DAF-12 nuclear receptor; HEK293 hcDAF-12 lit1-tk-luc reporter, luminescence; 0% DMSO, 100% Δ7-dafachronic acid; activation, % at 6.8 µM; 370,000 tested, 1.4% active; AID 652067;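 active = activation above the mean of all tested compounds plus 3 SD, cut at about 5.5% in these data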;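 also: 100% = response to 3 µM Δ7-dafachronic acid high control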
DAX1 inh-1 – inhibitors of human orphan nuclear receptor DAX1 (NR0B1); P51843; HEK293 Gal4-DAX1 luciferase reporter, luminescence; inhibition, % at 6.75 µM; 340,000 tested, 0.99% active; AID 504766;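 active = inhibition above the mean over all tested compounds plus 3 SD, cut at about 4.2% in these data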;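 also: 0% = DAX1-transfected cells with DMSO and 100% = empty-vector control cells with DMSO; inhibition shows as a rise in luminescence from relieved DAX1 repression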
Target sequence (P51843 207-470 limits assumed): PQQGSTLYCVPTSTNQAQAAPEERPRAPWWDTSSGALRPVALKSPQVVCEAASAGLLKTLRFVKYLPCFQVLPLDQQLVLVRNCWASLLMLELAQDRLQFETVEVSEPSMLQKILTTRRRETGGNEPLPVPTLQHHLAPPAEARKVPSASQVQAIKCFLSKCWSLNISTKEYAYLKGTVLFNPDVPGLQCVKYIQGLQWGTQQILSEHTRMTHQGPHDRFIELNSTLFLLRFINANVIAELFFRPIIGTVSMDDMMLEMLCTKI
DAX1 inh-2 – DAX1 (NR0B1) inhibition, primary screen. HEK293T StAR-luciferase reporter, SF-1/DAX-1 repression relief. inhibition, % at 6.8 µM. 370,000 tested, 1.1% active;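 active = inhibition above the mean over all tested compounds plus 3 SD, cut at about 3.6% in these data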;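 also: 0% = DAX-1 cells with DMSO and 100% = cells lacking DAX-1 with DMSO; higher inhibition means more luminescence from relief of DAX-1 repression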
hgDAF12 agonist – agonists of H. glycines DAF-12 nuclear receptor | AID 687014 | 370,000 tested, 1.8% active | HEK293 GAL4-hgDAF12 UAS-luciferase reporter, agonist luminescence; normalized to butyrate control | activation, % at 6.8 µM;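 active = activation above a cutoff set at the mean of all screened compounds plus 3 SD, cut at about 10% in these data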;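 also: 0% = DMSO wells and 100% = sodium butyrate wells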
ssDAF-12 act – S. stercoralis DAF-12 activation, primary screen | 370,000 tested, 1% active | activation, % at 6.8 µM | HEK293 ssDAF-12/GRIP1 lit1-tk-luc reporter, luminescence; % of 3 µM dafachronic acid response | AID 652126;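 active = activation above the mean over all tested compounds plus 3 SD, cut at about 0.9% in these data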;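 also: 0% = DMSO-only wells and 100% = 3 µM delta7-dafachronic acid wells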
* hit, by the source's call; . = not tested or not shown.

SMILES	hcDAF12 agonist	DAX1 inh-1	DAX1 inh-2	hgDAF12 agonist	ssDAF-12 act
CCOC(=O)C1(Cc2ccc(OC)cc2)CCN(C(=O)c2cc3ccccc3[nH]2)CC1	3.5	1.3	1.1	2.8	0.9*
CCOC(=O)[C@@H](NC(=O)[C@@H]1CC=C[C@@H]2CCN(Cc3ccc(Cl)cc3)C(=O)[C@@H]21)C(C)C	-0.4	.	.	-0.7	-1.9
CCCCN(C)C(=O)CN1C(=O)C2CCCCN2C(=O)c2ccccc21 (stereo unspecified)	-2.8	.	-0.6	-1.4	0.3
Cc1ccccc1-c1noc(-c2ccccc2C(=O)O)n1	0.4	2.3	0.9	-2.2	-1.2
N#Cc1ccc(C(=O)Nc2nnc(-c3ccco3)o2)cc1	-0.1	0.2	-0.2	7.2	-2.1
COC(=O)CSc1nnc(-c2ccc(NS(=O)(=O)c3ccc(Cl)s3)cc2)o1	0.0	.	0.2	4.4	-1.9
COC(=O)CCCCCCCC(=O)Nc1nnc(C(F)(F)F)s1	-1.0	6.1*	0.0	-1.9	-1.1
CC1CCC(=O)N(CCSc2ccccc2)CC1 (stereo unspecified)	6.2*	0.8	1.6	7.3	0.0
C/C(CC(=O)Nc1cccc(Cl)c1Cl)=N\NC(=O)c1ccccc1C	0.3	0.5	0.9	8.1	-0.7
CCc1nc2ccc(C(=O)Nc3ccc(Cl)c(Cl)c3)cn2c1N(C)Cc1ccc(OC)cc1	0.7	.	0.4	11.8*	-0.2
COC(=O)[C@@H](Cc1c[nH]c2ccccc12)NCc1cccc(B(O)O)c1	5.8*	-0.1	-0.9	-1.9	-0.3
CSc1nsc(N/N=C/c2ccc3c(c2)OCO3)c1C#N	2.8	1.8	2.0	12.3*	-0.1
O=C(N/N=C/c1cccs1)c1cc(-c2cccc3ccccc23)n[nH]1	0.2	0.5	0.1	10.5*	-1.3
C[C@H]1CN(c2ccc(N3CCNC[C@@H]3C)cc2C#N)CCN1Cc1ccccc1	-0.5	.	-1.3	2.6	-0.4
COc1ccc(C(C#N)N2N=C(C)CC2c2ccccc2)cc1 (stereo unspecified)	-0.1	-0.1	0.6	1.8	-1.0
Cn1cc(/C=C(\NC(=O)c2ccccc2)C(=O)NCCCN2CCOCC2)c2ccccc21	1.5	-0.1	-0.6	-0.5	1.3*
CCn1ncc(Br)c1C(=O)Nc1c(C)nn(Cc2c(F)c(F)c(F)c(F)c2F)c1C	-1.6	0.5	-1.2	4.5	-1.0
Cn1/c(=N\NC(=O)c2ccccc2Cl)sc2ccccc21	1.0	1.8	1.3	11.9*	-1.1
COc1c(Cl)cc(-c2noc(C)c2C(=O)NCc2ccc3c(c2)OCO3)cc1Cl	-1.3	4.3*	-0.7	1.2	-0.9
COc1ccc(CNC(=O)Cc2c(C(=O)O)[nH]c3ccccc23)cc1	0.3	0.7	0.2	0.2	0.6
Cc1ccc(C(=O)Nc2nc3ccccc3[nH]2)cc1	0.5	-5.2	-0.5	-3.6	-0.7
Cn1c(CNC(=O)c2ccc(F)cc2)cc2ccccc21	0.5	4.3*	-0.6	1.1	1.0*
O=C(OCc1ccccc1)[C@H](Cc1ccccc1)NC(=O)[C@@H]1CC=C[C@@H]2CCN(CCc3ccccc3)C(=O)[C@@H]21	-1.3	.	.	0.4	-1.8
Cc1csc(SCC(=O)Nc2sccc2C(N)=O)n1	0.5	0.3	0.4	10.8*	-0.6
Cc1nn(-c2ccc(Cl)cc2)c(N)c1C(O)(CSc1nccn1C)C(F)(F)F (stereo unspecified)	2.1	0.3	0.0	7.0	1.0*
SMILES	hcDAF12 agonist	DAX1 inh-1	DAX1 inh-2	hgDAF12 agonist	ssDAF-12 act
O=S(=O)(N1CCCCC1)n1c(Cc2ccccc2)nc2ccccc21	-1.5	-0.1	-0.5	-1.3	1.9*
COc1ccc(-c2nnn(Cc3ccccc3F)n2)cc1	1.6	3.4	0.4	12.5*	0.1
CC(=O)c1ccc(NC(=O)C2Cc3ccccc3CN2C(=O)c2ccccc2)cc1 (stereo unspecified)	6.0*	-0.6	0.0	3.0	-0.4
COc1ccc(/C=N/N=C2/SCC(=O)N2Cc2ccccc2)cc1	2.4	5.8*	1.1	12.8*	-0.1
Cc1ncc2c(c1OC(=O)c1ccccc1)COC(C)(C)OC2	-0.1	5.1*	-0.2	1.4	-1.4
CCN(CC)C(=O)CC[C@H]1CC[C@]2(CCCN(S(=O)(=O)c3ccccc3)C2)O1	-3.0	.	-1.4	0.0	-2.0
COc1ccc(C(=O)OCCN2CCN(C3CN(Cc4cn(Cc5ccccc5C(F)(F)F)nn4)S(=O)(=O)C3)CC2)cc1OC (stereo unspecified)	-3.3	.	-3.1	-3.0	-2.6
Cc1ccsc1/C=N/NC(=O)CNC(=O)c1ccccc1	-0.3	-0.1	0.0	2.1	-0.5
